nsP2pro inh: inhibitors of chikungunya virus nsP2 protease. Potency, µM (titrated, usually from 24.9 µM), inactives show top-dose activity change, negative = inhibition, usual class: inhibitors. Q8JUX6. 31,000 tested, 1.1% active. FRET peptide cleavage, nsP2pro, fluorescence 1 h; calls by dose curve; also: nearly all actives have a fitted effect of over 60% in size
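Recombinant nsP2pro (150 nM) was preincubated with compound 15 min at room temperature in 10 mM Tris-HCl pH 8.0, 0.01% Tween 20. Peptide 2 FRET substrate (2.5 uM) was then added and fluorescence read after 1 h. Seven-point series, up to 25 uM.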
The depositor's hits bear a star; i = inactive; ! = not active in a repeat; [ ] = remark or other dose. Many of the other results were omitted from the sample, so hits are more common in it than they were. % is scaled to controls: 0 for no effect and ±100 for the full control effect; potency is read from the fitted curve at half-maximal effect.

SMILES	nsP2pro inh
O=C(c1ccc(F)cc1)N1C[C@@H]2C[C@H](C1)c1ccc(NS(=O)(=O)Cc3ccccc3)c(=O)n1C2	13µM*
CN1C(C(=O)Nc2ccc(OC(F)(F)F)cc2)=CC(c2cccs2)=NS1(=O)=O	-15%
Cc1cccc(-n2cnc3cc(C(=O)N4CCCC(C(F)(F)F)C4)ccc32)c1 (stereo unspecified)	i
CCCCCCCCCCCCCCCCOc1nc2ccc(C)cc2c(=O)o1	-2%
O=C(/C=C/c1ccc(O)cc1)OC[C@@]1(O)C=C[C@@H]2C(C(=O)O)=CO[C@@H](O[C@@H]3O[C@H](CO)[C@@H](O)[C@H](O)[C@H]3O)[C@@H]21	147%[10 µM]
Cc1ccc(S(=O)(=O)Nc2ccccc2C(=O)Nc2ccc(-c3ccccc3)nc2)cc1	-15%
Cc1occc1-c1ccc2ncnc(NCc3ncc[nH]3)c2c1	i
C=C1C[C@]23C[C@H]1CC[C@H]2[C@@]12CC[C@H](O)[C@@](C)(C(=O)O1)[C@H]2[C@@H]3C(=O)O	-9%
O=c1[nH]c(C2CCN(Cc3ccc(-c4cccnc4)cc3)CC2)nc2ccc(F)cc12	-23%
CC(C)(O)C1CC=C(C(=O)OC[C@H]2O[C@@H](Oc3cc(C(=O)O)cc(O)c3O)[C@H](O)[C@@H](O)[C@@H]2O)CC1 (stereo partly specified)	67%[10 µM]
C=C1C(=O)O[C@@H]2CC(C)=C([C@@H](C)CCCO)[C@@H](OC(=O)C(C)C)[C@H]12	48%
CCNC(=O)N[C@@H]1C=C[C@@H](c2c(C)nn(-c3ccc(C(F)(F)F)cc3)c2C)C1	11µM*
CCOC(=O)c1c(NC(=O)CCCOc2ccc(C(C)(C)C)cc2)sc2c1CCCC2	-13%
O=C(O)c1ccc(O)c2ncc(N3CCCN(CCCc4ccncc4)CC3)cc12	i
CCc1cc(C(=O)Nc2sc(C)c(CC)c2C#N)no1	11µM*
Cc1c(P(=O)(c2ccccc2)c2ccccc2)c2ccccc2n1C	11µM*
Cc1cc(CS(=O)(=O)c2ccccc2)cc(OCc2ccc(CN3CCCC3CO)cc2)c1 (stereo unspecified)	30%
CC(C)[C@H]1CC[C@H](C)C[C@H]1O	1%
COc1ccc(NC(=O)N[C@H]2CO[C@H]3[C@@H]2OC[C@@H]3n2nnnc2-c2ccccc2)cc1	-4%[39.2 µM]
O=C(Nc1ccccc1F)N1CC(Oc2ccc(-c3noc(-c4ccccc4)n3)cc2)C1	i
COc1ccnc(NC(=S)N2CCN(c3ccccc3C(F)(F)F)CC2)c1	-1%
CC(C)=CCn1c(-c2cc(C)oc2C)cn2cc(C(=O)N(C)CC(C)C)nc2c1=O	-15%
O[C@@H]1CO[C@H]2[C@@H]1OC[C@@H]2n1nnnc1SCc1ccco1	11µM*
O=C(O)CSc1nnc(Br)n1-c1ccc(C2CC2)c2ccccc12	1%
O=C(c1cccnc1)N1CC[C@H](c2nc3ccccc3o2)C1	1%[39.2 µM]
SMILES	nsP2pro inh
CC[C@H]1OC(=O)C[C@@H](OC(C)=O)[C@H](C)[C@@H](O[C@@H]2O[C@H](C)[C@@H](O[C@H]3C[C@@](C)(O)[C@@H](OC(=O)CC(C)C)[C@H](C)O3)[C@H](N(C)C)[C@H]2O)[C@@H](CC=O)C[C@@H](C)C(=O)/C=C/C(C)=C/[C@@H]1CO[C@@H]1O[C@H](C)[C@@H](O)[C@@H](OC)[C@H]1OC	14%
OCc1ccnc(NC(=S)N2CCN(c3cccc(C(F)(F)F)c3)CC2)c1	i
CCOc1ccc(CCNC(=O)c2cc3ccccc3n2C)cc1OCC	i
O=C(c1ccco1)n1nc(-c2ccccc2)nc1NCc1ccc(Cl)cc1	-14%
COc1cccc(CCC(=O)N2CCCC(CN3CCCC3)CC2)c1 (stereo unspecified)	-9%
CC(C)N[C@@H]1CCn2c(=O)[nH]c3cccc(c32)[C@H]1O	11µM*
Cc1ccc(C(=O)OCc2ccc([C@@H](CN)C(=O)Nc3ccc4cnccc4c3)cc2)c(C)c1	105%[10 µM]
O=C(Nc1nc(-c2ccccc2)cs1)c1ccncc1NS(=O)(=O)c1ccccc1	i
COc1ccc(Cl)cc1CNCCSc1nnnn1-c1ccccc1	-30%
CC(C)=CCC/C(C)=C/CC/C(C)=C/CC/C(C)=C/CC1=C(C)C(=O)c2ccccc2C1=O	-27%
COc1ccc(-c2cc([C@H]3CN4CC[C@H]3C[C@@H]4COC(=O)NC3CCCCC3)nc(C)n2)cc1	i
CSc1ccc(OCc2ncc([N+](=O)[O-])n2C)cc1	-6%
O=C(O)c1ccc(-c2ccc3ncnc(NCc4nccs4)c3c2)o1	11µM*
CC[C@@]1(O)CC2CN(CCc3c([nH]c4ccccc34)[C@](C(=O)OC)(c3cc4c(cc3OC)N(C)C3[C@@](O)(C(N)=O)[C@H](O)[C@]5(CC)C=CCN6CC[C@@]43[C@@H]65)C2)C1 (stereo partly specified)	15%
CCOC(=O)c1nn(-c2ccc(OC)cc2)c(=O)c2c(N)scc12	11µM*
CCc1noc(-c2cn(C3CCCN(C(=O)c4ccc(C(C)(C)C)cc4)C3)nn2)n1 (stereo unspecified)	2%
CCOC(=O)c1ccoc1-c1ccc2ncnc(NCc3ccc(C)o3)c2c1	4%
CC1=C2CC(=O)C(C)CC/C=C(\C)CC2(O)OC1=O (stereo unspecified)	-9%
COc1cc(C(=O)N[C@@H]2[C@@H](c3ccccc3)[C@@H](CO)N3CCCC[C@H]23)cc(OC)c1OC	-8%
O=C1Nc2ccc(Cl)cc2/C1=C\c1cc(Cl)c(O)c(Cl)c1	i
O=C(NCc1cccnc1)c1cc(CN2CCC(Cc3ccccc3)CC2)on1	i
CN(C)Cc1nnc(C2CC(NC(=O)c3cc(-c4cccn4C)n[nH]3)C2)n1C (stereo unspecified)	0.5µM*
O=S(=O)(Nc1ccc(O)c2ncccc12)c1ccccc1F	-29%
CCOc1ccc(C(c2c(O)cc(C)n(CCOC)c2=O)N2CCN(c3ccccc3F)CC2)cc1 (stereo unspecified)	13µM*
S=C(Nc1cc(Cl)ccn1)N1CCN(c2ccc(Cl)cc2Cl)CC1	0%
SMILES	nsP2pro inh
O=C(O)Cc1cccn1-c1ccc(Cl)cc1	4.5µM*
Cc1cccc(N2CCN(C(=O)c3ccc(NC(=O)c4nsc5ccccc45)cc3)CC2C)c1 (stereo unspecified)	3%
Cc1ccc(C(=O)N2CCC(Cc3noc(C4CCOCC4)n3)C2)s1 (stereo unspecified)	-1%
Cc1ccsc1CN1CCc2nc(N3CCN(c4ccccc4F)CC3)ncc2C1	-20%
COc1ccc(C2(C(=O)N3C[C@@H](CO)[C@H](c4ccccn4)C3)CC2)cc1	2%
CC1=C2CC3C(CCC3(C)O)C(C)(O)CC2OC1=O (stereo unspecified)	55%
CCN1CCN(c2ncc3c(n2)CCN(Cc2ccc(OC)c(OC)c2)C3)CC1	11µM*
CC(CCc1ccc(O)cc1)NCC(O)c1ccc(O)cc1 (stereo unspecified)	1%
CSCC[C@H](NC(=O)[C@H](CO)NC(=O)[C@H](CCC(=O)O)NC(C)=O)C(=O)N[C@H](C=O)CC(=O)O	6%[5.1 µM]
Cc1c(C(=O)OC2CCCCCC2)[nH]c2c1C(=O)CC(c1ccccc1Cl)C2 (stereo unspecified)	-23%
Cc1cccc(CSc2nc3cccnc3n2Cc2ccc(C(=O)NCc3ccco3)cc2)c1	-9%
COC(=O)c1c(NC(=O)CCCOc2cccc(C)c2)sc2c1CCC2	-16%
Cc1cc2c(s1)Nc1ccccc1N=C2N1CCN(C)CC1	11µM*!
